Sa ugtP lethal = growth inhibition of ugtP-null S. aureus, primary screen, RN4220 ugtP deletion, OD600; 16 h; growth inhibition, % (concentration not given with the values); 0.54% of 330,000 active; in the data active = growth inhibition above about 68%
BJeLR viability = MLPCN primary cell-based screen for lethality selective to Ras in HRASV12 cells; inhibition, % (test concentration not listed); AID 1554, 2009; BJeLR (HRASV12) viability, CellTiter-Glo ATP luminescence, 48 h; 0.17% of 300,000 active; in the data active = inhibition above about 50%
CCHF vOTU inh = CCHFV vOTU protease inhibitors, primary screen, biochemical, Pep-AMC substrate, fluorescence; Crimean-Congo hemorrhagic fever virus L polyprotein viral ovarian tumor (vOTU) protease …; inhibition, % at 11.5 µM; 0.55% of 370,000 active; AID 651958, 2012; in the data active = inhibition above about 30%
RN4220 kill = growth inhibition of S. aureus RN4220, primary screen, OD600; 16 h; inhibition, % (concentration not given with the values); 0.33% of 330,000 active; AID 1259311, 2017; in the data active = inhibition above about 85%
Mtb hypoxia inh = PubChem AID 1159583; M. tuberculosis hypoxia-regulated fluorescent reporter, fluorescence; fluorescence inhibition, % (test concentration not listed); 0.1% of 300,000 active; in the data active = fluorescence inhibition mostly above about 23%, no sharp cut-off; inactive = mostly below about 17%
RecA splice inh = Mtb RecA intein splicing inhibitors, primary screen, biochemical, fluorescence, HTS | cell-free RecA intein splicing | inhibition, % (test concentration not listed) | 0.75% of 290,000 active | AID 2221, 2009; in the data active = inhibition above about 30%
Target sequence (P9WHJ3 whole entry, looked up, canonical isoform): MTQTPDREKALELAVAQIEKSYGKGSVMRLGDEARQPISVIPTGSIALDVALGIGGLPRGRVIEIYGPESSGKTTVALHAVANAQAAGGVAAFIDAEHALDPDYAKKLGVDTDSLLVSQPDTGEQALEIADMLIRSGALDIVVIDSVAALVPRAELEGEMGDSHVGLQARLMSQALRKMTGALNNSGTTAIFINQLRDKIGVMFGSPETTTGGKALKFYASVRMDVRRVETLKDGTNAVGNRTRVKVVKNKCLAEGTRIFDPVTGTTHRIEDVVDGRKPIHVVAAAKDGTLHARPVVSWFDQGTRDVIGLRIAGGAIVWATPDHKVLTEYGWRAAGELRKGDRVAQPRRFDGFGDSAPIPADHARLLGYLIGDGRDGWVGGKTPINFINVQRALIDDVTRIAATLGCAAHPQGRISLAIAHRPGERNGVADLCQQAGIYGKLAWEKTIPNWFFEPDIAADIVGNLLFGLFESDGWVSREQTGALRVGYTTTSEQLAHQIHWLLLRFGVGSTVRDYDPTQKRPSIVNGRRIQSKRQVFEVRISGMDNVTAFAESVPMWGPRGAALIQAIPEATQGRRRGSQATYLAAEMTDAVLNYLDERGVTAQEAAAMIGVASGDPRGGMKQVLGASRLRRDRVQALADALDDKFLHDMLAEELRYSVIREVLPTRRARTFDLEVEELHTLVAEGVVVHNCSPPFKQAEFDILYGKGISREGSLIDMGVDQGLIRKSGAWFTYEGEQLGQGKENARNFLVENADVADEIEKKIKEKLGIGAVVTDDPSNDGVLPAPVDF
GFP chromophore = counter-screen: blocks GFP chromophore formation, dose response, counter-screen, biochemical, fluorescence, homogeneous; shares compounds with RecA splice inh; cell-free GFP chromophore formation; EC50, µM; 83% of 2,100 active; AID 434968, 2010; call rule not given here
Numbers stand for hits. Rows were chosen to be rich in hits. Some 1.6% of all compounds tested hit in one or more screens of this group.

For O=C(Oc1ccc(N2C(=O)C3C4CCC(C4)C3C2=O)cc1)c1ccco1 (configuration not stated) the results were Sa ugtP lethal inactive, BJeLR viability inactive, CCHF vOTU inh inactive, RN4220 kill inactive, Mtb hypoxia inh inactive, RecA splice inh 30.3 and GFP chromophore inactive.
`N#CC1=C(N)C(C#N)(C#N)C(c2cccnc2)C2CN(C(=O)OCc3ccccc3)CC=C12` (configuration not stated) gave Sa ugtP lethal inactive, BJeLR viability inactive, CCHF vOTU inh inactive, RN4220 kill inactive, Mtb hypoxia inh inactive, RecA splice inh 45.4 and GFP chromophore 4.39.
`Nc1ccc2c(c1)C(=O)c1ccccc1C2=O` gave Sa ugtP lethal inactive, BJeLR viability inactive, CCHF vOTU inh inactive, RN4220 kill inactive, Mtb hypoxia inh inactive and RecA splice inh inactive.
O=C1c2ccccc2-c2onc3ccc(N4CCCC4)c1c23 was read as Sa ugtP lethal inactive, BJeLR viability inactive, CCHF vOTU inh inactive, RN4220 kill inactive, Mtb hypoxia inh inactive, RecA splice inh 54.9 and GFP chromophore 24.2.
`CCN(CC)S(=O)(=O)c1ccc(NN=C(C#N)C#N)cc1` gave Sa ugtP lethal inactive, BJeLR viability inactive, CCHF vOTU inh inactive, RN4220 kill inactive, RecA splice inh 37.9 and GFP chromophore 26.9.
For O=C(NCCc1ccccc1)C(c1cccs1)N(C(=O)CCl)c1ccc(Cl)cc1 (configuration not stated) the results were Sa ugtP lethal inactive, BJeLR viability 117, CCHF vOTU inh inactive, RN4220 kill inactive, Mtb hypoxia inh inactive, RecA splice inh 74 and GFP chromophore 0.51.
O=C(CC1CC=CCC(Cc2ccc(F)cc2)C(=O)OC(c2ccccc2)CNC1=O)NCCO (configuration not stated) was read as Sa ugtP lethal inactive, RN4220 kill inactive and Mtb hypoxia inh inactive.
Screening COc1ccc(C(=O)Oc2cc(C=NNS(=O)(=O)c3ccccc3)ccc2OC)cc1 returned Sa ugtP lethal inactive and RN4220 kill inactive.
For CCOc1ccc(-c2[nH]nc3c2C(c2ccc(O)cc2)C(C#N)=C(N)O3)cc1 (configuration not stated) the results were Sa ugtP lethal inactive, BJeLR viability inactive, CCHF vOTU inh inactive, RN4220 kill inactive, Mtb hypoxia inh inactive, RecA splice inh 63 and GFP chromophore 15.
Screening C/C(CC(=O)Nc1cc(C)ccn1)=N\NC(=O)c1ccncc1 returned BJeLR viability inactive, CCHF vOTU inh inactive, RecA splice inh 75 and GFP chromophore 17.
For O=C(NC(=S)NNC(=O)c1cccs1)c1ccccc1 the results were Sa ugtP lethal inactive, BJeLR viability inactive, CCHF vOTU inh inactive, RN4220 kill inactive, Mtb hypoxia inh inactive and RecA splice inh inactive.
For O=C(CC1CC=CCCCC(=O)OC(c2ccccc2)CNC1=O)NCCO (configuration not stated) the results were Sa ugtP lethal inactive, RN4220 kill inactive and Mtb hypoxia inh inactive.
`Cn1c(/N=C/c2c(O)ccc3ccccc23)nc2ccccc21` gave CCHF vOTU inh inactive, RecA splice inh 73 and GFP chromophore 9.1.
CCN1/C(=C/c2ccc3ccccc3[n+]2CCCS(=O)(=O)[O-])C=Cc2cc(C)ccc21 was read as Sa ugtP lethal inactive, BJeLR viability inactive, CCHF vOTU inh inactive, RN4220 kill inactive, Mtb hypoxia inh inactive and RecA splice inh inactive.
For N#C[C@H]1[C@H](c2ccccc2)[C@](C#N)(C(=O)c2ccccc2)[C@@H]2C=Cc3ccccc3N21 the results were BJeLR viability inactive, RecA splice inh 53.1 and GFP chromophore 23.1.
`Cc1ccc(SC(=O)c2c(C)noc2-c2cc(C)on2)cc1` gave BJeLR viability inactive, CCHF vOTU inh inactive, RecA splice inh 61.4 and GFP chromophore 25.7.
For Cc1ccc(NC(=O)c2sc3ncnc(N4CCN(c5ccccn5)CC4)c3c2C)c(C)c1 the results were BJeLR viability inactive, CCHF vOTU inh inactive, RecA splice inh 73 and GFP chromophore inactive.
`CCOC(=O)C1=C(C)NC(=O)NC1c1ccc(OC(=O)c2ccco2)c(OC)c1` (configuration not stated) gave Sa ugtP lethal inactive, BJeLR viability inactive, CCHF vOTU inh inactive, RN4220 kill inactive, Mtb hypoxia inh inactive and RecA splice inh inactive.
Screening COC(=O)c1ccc(NC(=O)c2nc(S(=O)(=O)Cc3cccc(C)c3)ncc2Cl)cc1 returned BJeLR viability inactive, CCHF vOTU inh inactive, RecA splice inh 73 and GFP chromophore 0.57.
Screening Cc1[nH]nc2c1C(c1ccc(OC(=O)c3ccco3)cc1)C(C#N)=C(N)O2 (configuration not stated) returned Sa ugtP lethal inactive, BJeLR viability inactive, CCHF vOTU inh inactive, RN4220 kill inactive, Mtb hypoxia inh inactive, RecA splice inh 74 and GFP chromophore 33.
Screening CC(C)(C)OC(=O)N[C@@H](Cc1ccccc1)c1nnc(S(=O)(=O)Cc2cccc(F)c2)o1 returned Sa ugtP lethal inactive, BJeLR viability inactive, RN4220 kill inactive and RecA splice inh inactive.
Screening C=C1CSc2nc(=O)c3c4c(sc3n21)CCCC4 returned Sa ugtP lethal inactive, BJeLR viability inactive, CCHF vOTU inh inactive, RN4220 kill inactive, Mtb hypoxia inh inactive and RecA splice inh inactive.
For Cc1nn(-c2ccccc2)c(N)c1C1(O)C(=O)N(C(C)C)c2ccccc21 (configuration not stated) the results were Sa ugtP lethal inactive, BJeLR viability inactive, CCHF vOTU inh inactive, RN4220 kill inactive, Mtb hypoxia inh inactive and RecA splice inh inactive.
Screening CC(C)Cc1ccc([C@H](C)C(=O)O)cc1 returned BJeLR viability inactive, CCHF vOTU inh inactive and RecA splice inh inactive.
For COc1ccc(C=c2sc3n(c2=O)NC2(c4ccccc4)N(C)C(=O)N(C)C2(c2ccccc2)N=3)cc1 (configuration not stated) the results were Sa ugtP lethal inactive and RN4220 kill inactive.
Screening COC(=O)CSc1nc2sc3c(c2c(=O)n1C1CCCCC1)CCN(C)C3 returned BJeLR viability inactive, RecA splice inh 39 and GFP chromophore inactive.
O=[N+]([O-])c1ccc(Sc2cccc[n+]2[O-])c2nonc12 was read as Sa ugtP lethal inactive, BJeLR viability inactive, CCHF vOTU inh inactive, RN4220 kill inactive, RecA splice inh 45 and GFP chromophore 19.
For COc1cccc(Nc2c([N+](=O)[O-])cncc2[N+](=O)[O-])c1 the results were Sa ugtP lethal inactive, BJeLR viability inactive, CCHF vOTU inh inactive, RN4220 kill inactive, Mtb hypoxia inh inactive, RecA splice inh 54.0 and GFP chromophore 20.7.
Screening COc1c(F)cccc1C1=CC(=O)CC(c2ccc3c(c2)OCO3)C1 (configuration not stated) returned Sa ugtP lethal inactive, RN4220 kill inactive and Mtb hypoxia inh inactive.

Screening results from PubChem BioAssay.
